Reference: PubChem BioAssay (NCI)
About 83,000 compounds went through this panel and 20% of them were active in at least one assay; those are over-represented in the sample as a whole.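 Growth was measured after 48 h exposure to one concentration of compound in 96-well plates. Values under 10 count as active.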 Values without a mark were called inactive. Active and inactive are the calls of the source.

Experiments:
Assay in all cases: NCI-60 one-dose screen, 48 h (100 = growth as untreated, 0 = no growth, -100 = all killed)
Conditions in all cases: 10 µM unless noted
SK-MEL-2 melanoma = system: SK-MEL-2 melanoma
EKVX NSCLC = system: EKVX NSCLC
SN12C renal = system: SN12C renal
UO-31 renal = system: UO-31 renal
TK-10 renal = system: TK-10 renal
ACHN renal = system: ACHN renal
CAKI-1 renal = system: CAKI-1 renal
A498 renal = system: A498 renal
CCRF-CEM leukemia = system: CCRF-CEM leukemia
MOLT-4 leukemia = system: MOLT-4 leukemia

| Structure (SMILES) | growth (SK-MEL-2 melanoma) | growth (EKVX NSCLC) | growth (SN12C renal) | growth (UO-31 renal) | growth (TK-10 renal) | growth (ACHN renal) | growth (CAKI-1 renal) | growth (A498 renal) | growth (CCRF-CEM leukemia) | growth (MOLT-4 leukemia) |
| --- | --- | --- | --- | --- | --- | --- | --- | --- | --- | --- |
| O=S=Nc1ccc([N+](=O)[O-])cc1 | 98.4% | 96.9% | 98.7% | 78.3% | 84.9% | 80.8% | 78.9% | 79.2% | 101% | 91.2% |
| O=C1Nc2cc(Cl)ccc2/C1=C/c1ccc(N2CCOCC2)s1 | 91.4% | 105% | 104% | 85.9% | -3.94% (active) | 114% | 100% | 87.1% | 99.8% | 92.8% |
| Cc1cc(Cl)ccc1OC(C)C(=O)Nc1nnc(C2CC2)s1 (stereo not given) | 36.3% | 98.6% | 96.4% | 40.1% | 104% | 109% | 103% | 95.2% | 95.9% | 108% |
| COC(=O)CC/C(C)=N\Nc1ccc([N+](=O)[O-])cc1 | 57.3% | 59.2% | 81.9% | 35.5% | 63.3% | 36.2% | 41.4% | 77.3% | 35% | 34% |
| CCSc1nnc(NC(=O)COc2ccc(Cl)cc2C)s1 | 48.6% | 102% | 101% | 46.2% | 116% | 96.5% | 85.8% | 109% | 99.1% | 95.6% |
| COc1ccc(Cl)cc1NC(N)=S | 107% | 105% | 105% | 97% | 89.5% | 110% | 97.3% | 95.9% | 105% | 99.7% |
| O=S(=O)(NCCCNc1nccc(-c2c(-c3ccc(F)c(O)c3)nc3sccn23)n1)c1ccc(Cl)cc1 | 27.7% | 101% | 77.4% | 67.8% | 135% | 65.9% | 54.7% | 109% | 35.2% | 46.1% |
| NC(=O)NNC(=O)c1ccccc1 | 128% | 96.3% | 114% | 89.8% | 103% | 109% | 92.5% | 124% | 105% | 102% |
| COc1ncc(-c2ccc3ncnc(Nc4cccc(Cl)c4)c3c2)cc1NS(=O)(=O)CCN1CCOCC1 | -1.15% (active) | -20.7% (active) | 10.1% | -8.52% (active) | -19.6% (active) | 7.46% (active) | 1.1% (active) | -35.9% (active) | 22.5% | 2.58% (active) |
| O=S(=O)(NCCCNc1cc(-c2cn(-c3ccccc3)nc2-c2cccc(O)c2)ccn1)c1ccc(C(F)(F)F)cc1 | 72.7% | 40.8% | 50.1% | 24.9% | 77.7% | 31.5% | 34.7% | 57.2% | 30.2% | 16% |
| COc1ccc(C(=O)N2CCN(C(=O)c3cc(OC)c(OC)c(OC)c3)CC2)cc1OCCCCOc1cc2c(cc1OC)C(=O)N1CCC[C@H]1C=N2 | 31.9% | 113% | 97.9% | 32.7% | 157% | 105% | 81.4% | 95.5% | 86.4% | 108% |
| NC(=O)c1cccc(N2Cc3ccccc3OC3=C2C(=O)c2c(O)ccc(O)c2C3=O)c1 | -38.7% (active) | -0.27% (active) | -53.5% (active) | -86.7% (active) | -99.7% (active) | -93.7% (active) | -99.4% (active) | 62.1% | -8.27% (active) | -36.2% (active) |
| C=C1C(=O)O[C@H]2[C@H]1CC/C(Cn1cc(-c3ccccc3C(F)(F)F)nn1)=C\CC[C@@]1(C)O[C@@H]21 | -42.2% (active) | -78.6% (active) | -35.3% (active) | -94.5% (active) | -50.1% (active) | -85.4% (active) | -48.8% (active) | 25.9% | -28.5% (active) | -11.7% (active) |
| O=[N+]([O-])c1ccc(S(=O)(=O)N2CCN(c3ccnc4cc(Cl)ccc34)CC2)c([N+](=O)[O-])c1 | 101% | 87.9% | 88.2% | 55.4% | 95.4% | 84.3% | 81.1% | 90% | 14.8% | 44.5% |
| O=C(Cc1n[nH]c(=O)c2ccccc12)OCc1c(Cl)cccc1Cl | 35.5% | 154% | 102% | 103% | 99% | 74.7% | 107% | 91.3% | 61% | 32.9% |
| C/C(=C\c1csc(C)n1)[C@@H]1C[C@@H]2O[C@]2(C)CCC[C@H](C)[C@H](O)[C@@H](C)C(=O)C(C)(C)[C@@H](O)CC(=O)N1 | -46.7% (active) | -25.6% (active) | -81.1% (active) | -85.7% (active) | -68% (active) | -100% (active) | -88.4% (active) | -28.7% (active) | -80.7% (active) | -27.5% (active) |
| OCc1c(-c2ccccc2)nc2sccn12 | 108% | 86.9% | 105% | 94.8% | 106% | 98.4% | 96.6% | 95.9% | 17.9% | 117% |
| Nc1nc(N)c2nc(CNc3ccc(C(=O)CC(CCC(=O)O)C(=O)O)cc3)cnc2n1 (stereo not given) | -6.72% (active) | 42.8% | 30.9% | 8.63% (active) | 74.7% | 27.2% | -3.87% (active) | 51.4% | 17.8% | 33% |
| O=C(Nc1ccc(F)cc1)c1cc([N+](=O)[O-])ccc1O | 37% | 77% | 82.4% | 58.9% | 81.6% | 73.2% | 67.1% | 25.5% | 59.5% | 63.3% |
| CCOP(=O)(CCN1CCN(CCCCCOc2cc3c(cc2OC)C(=O)N2CCC[C@H]2C=N3)CC1)OCC | 33.6% | 98.2% | 79% | 28.3% | 148% | 99.9% | 57.3% | 89.2% | 11% | 19.9% |
| C#CCC1(c2ccc(F)c(F)c2)NS(=O)(=O)c2ccccc21 (stereo not given) | 91.2% | 103% | 106% | 86.4% | 83.6% | 113% | 94.4% | 109% | 99.2% | 90% |
| Cc1ccccc1C(=O)c1ccccc1C(=O)O | 124% | 105% | 105% | 89.7% | 96.5% | 111% | 88.8% | 126% | 103% | 99.5% |
| CNC(=O)c1cc(Oc2ccc3c(c2)sc2nc(-c4ccc(Cl)cc4)cn23)ccn1 | 116% | 80.9% | 95.9% | 85.7% | 110% | 79.3% | 78.8% | 88.8% | 93.6% | 93% |
| O=C1Nc2cc(Cl)ccc2Oc2cc(Oc3ccccc3)ccc21 | 48% | 72% | 68% | 53.4% | 78% | 83.7% | 51% | 67.1% | 54.6% | 45.9% |
| Cc1nc2scc(-c3ccccc3)n2c(=O)c1CCO | 124% | 92.3% | 98.8% | 72.5% | 99.9% | 98.9% | 80.5% | 86.8% | 103% | 106% |
| O=C1CCCCC=C1C[N+](=O)[O-] | 102% | 103% | 95.7% | 53.5% | 107% | 75.8% | 76% | 117% | 54.2% | 42.5% |
| Nc1nn2cc(-c3ccc(Cl)s3)nc2c2ccccc12 | 49.9% | 86.7% | 91.9% | 67.1% | 113% | 79.6% | 74.6% | 59.5% | 76.8% | 44.4% |
| CCCCCCOc1ccc(C2(Cl)c3ccccc3N(C)c3ccccc32)cc1 | 42.3% | 58.5% | 52.4% | 67.8% | 76.7% | 61% | 61.7% | 86.6% | 89.2% | 74% |
